# Laboratory results taken from paper PMC7862700, “An all-to-all approach to the identification of sequence-specific readers for epigenetic DNA modifications on cytosine”.
# Tests used:
# Test in all cases: DAPPL (digital affinity profiling via proximity ligation, sequencing); 10 mM Tris-HCl pH 7.5, 50 mM NaCl, 1 mM DTT, 4% glycerol, room temperature, 30 min; GST-TFs on glutathione beads, 16-mer random dsDNA library, 0.1% formaldehyde crosslink after washing; high values mean tight binding
# FEV = target: T1, FEV (Homo sapiens, UniProt Q99581 1-238); details: protein: recombinant; tags: N-terminal GST; dsDNA, one strand shown
# T1 sequence: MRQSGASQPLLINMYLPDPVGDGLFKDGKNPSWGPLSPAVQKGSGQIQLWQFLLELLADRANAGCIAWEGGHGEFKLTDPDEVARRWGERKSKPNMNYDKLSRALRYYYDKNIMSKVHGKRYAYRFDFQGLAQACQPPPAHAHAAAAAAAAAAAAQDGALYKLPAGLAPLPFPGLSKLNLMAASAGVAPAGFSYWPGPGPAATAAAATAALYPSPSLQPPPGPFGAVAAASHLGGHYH
# Procedure, shortened: (§1)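 Each value of binding signal is a hexamer's read frequency for a factor divided by the same hexamer's frequency in the tag-only sample. Barcoded, bead-captured GST fusions of human transcription factors made in yeast were pooled with that sample and incubated with 200 nmole of a random double-stranded 16-mer DNA library in Tris/NaCl/DTT/glycerol buffer at room temperature for 30 min. Washing, 0.1% formaldehyde crosslinking, proximity ligation, PCR and Illumina NextSeq500 sequencing followed.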
# ETV5 = ETV5 (Homo sapiens, UniProt P41161 1-510); details: protein: recombinant; tags: N-terminal GST; dsDNA, one strand shown
# Procedure, shortened: as §1
# HSF1 = HSF1 (Homo sapiens, UniProt Q00613 1-529); details: protein: recombinant; tags: N-terminal GST; chain copies: 3; dsDNA, one strand shown
# Procedure, shortened: as §1
# SPIC = target: T2, SPIC (Homo sapiens, UniProt Q8N5J4 1-248); details: protein: recombinant; tags: N-terminal GST; dsDNA, one strand shown
# T2 sequence: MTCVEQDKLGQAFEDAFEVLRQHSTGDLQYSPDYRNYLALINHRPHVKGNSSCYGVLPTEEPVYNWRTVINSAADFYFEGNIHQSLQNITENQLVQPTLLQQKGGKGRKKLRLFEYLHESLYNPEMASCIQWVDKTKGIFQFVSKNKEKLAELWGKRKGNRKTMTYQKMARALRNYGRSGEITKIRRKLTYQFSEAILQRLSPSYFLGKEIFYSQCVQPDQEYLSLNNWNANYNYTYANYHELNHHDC
# Procedure, shortened: as §1
# ELF4 = ELF4 (Homo sapiens, UniProt Q99607 1-663); details: protein: recombinant; tags: N-terminal GST; dsDNA, one strand shown
# Procedure, shortened: as §1
# ELK4 = target: T3, ELK4 (Homo sapiens, UniProt P28324-2 1-405); details: protein: recombinant; tags: N-terminal GST; dsDNA, one strand shown
# T3 sequence: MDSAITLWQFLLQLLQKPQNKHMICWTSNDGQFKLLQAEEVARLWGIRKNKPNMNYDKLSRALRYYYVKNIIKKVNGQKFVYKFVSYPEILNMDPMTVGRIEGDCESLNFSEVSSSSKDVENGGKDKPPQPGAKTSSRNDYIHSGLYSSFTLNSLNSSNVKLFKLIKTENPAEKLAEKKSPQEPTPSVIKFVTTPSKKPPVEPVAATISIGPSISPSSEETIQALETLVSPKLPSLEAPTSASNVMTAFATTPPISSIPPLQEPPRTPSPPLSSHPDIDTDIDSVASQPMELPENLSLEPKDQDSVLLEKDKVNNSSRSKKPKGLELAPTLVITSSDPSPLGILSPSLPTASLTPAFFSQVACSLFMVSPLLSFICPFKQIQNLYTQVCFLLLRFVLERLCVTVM
# Procedure, shortened: as §1
# ETV2 = target: T4, ETV2 (Homo sapiens, UniProt O00321 1-342); details: protein: recombinant; tags: N-terminal GST; dsDNA, one strand shown
# T4 sequence: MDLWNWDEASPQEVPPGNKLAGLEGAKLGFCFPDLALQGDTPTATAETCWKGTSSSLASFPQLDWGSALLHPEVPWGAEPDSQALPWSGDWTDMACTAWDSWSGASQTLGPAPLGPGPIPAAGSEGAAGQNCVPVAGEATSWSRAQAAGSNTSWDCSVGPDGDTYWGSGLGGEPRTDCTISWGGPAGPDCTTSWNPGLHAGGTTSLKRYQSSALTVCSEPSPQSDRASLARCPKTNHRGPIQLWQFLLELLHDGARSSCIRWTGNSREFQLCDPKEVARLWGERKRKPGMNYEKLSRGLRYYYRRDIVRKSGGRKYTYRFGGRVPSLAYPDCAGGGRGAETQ
# Procedure, shortened: as §1
# ELF3 = target: T5, ELF3 (Homo sapiens, UniProt P78545 1-371); details: protein: recombinant; tags: N-terminal GST; dsDNA, one strand shown
# T5 sequence: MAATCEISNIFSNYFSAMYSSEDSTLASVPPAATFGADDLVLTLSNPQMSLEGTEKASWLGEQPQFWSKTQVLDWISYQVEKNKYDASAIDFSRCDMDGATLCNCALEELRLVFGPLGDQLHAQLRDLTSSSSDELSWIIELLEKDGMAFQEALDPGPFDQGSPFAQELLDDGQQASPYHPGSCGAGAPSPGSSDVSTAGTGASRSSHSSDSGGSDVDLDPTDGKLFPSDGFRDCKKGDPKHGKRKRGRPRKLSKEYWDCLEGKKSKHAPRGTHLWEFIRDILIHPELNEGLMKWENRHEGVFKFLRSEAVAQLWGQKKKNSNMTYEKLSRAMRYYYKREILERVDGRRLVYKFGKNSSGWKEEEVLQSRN
# Procedure, shortened: as §1
# CRX = CRX (Homo sapiens, UniProt O43186 1-299); details: protein: recombinant; tags: N-terminal GST; dsDNA, one strand shown
# Procedure, shortened: as §1
# ETV1 = ETV1 (Homo sapiens, UniProt P50549 1-477); details: protein: recombinant; tags: N-terminal GST; dsDNA, one strand shown
# Procedure, shortened: as §1
# ERF = target: T6, ERF (Homo sapiens, UniProt P50548 1-548); details: protein: recombinant; tags: N-terminal GST; dsDNA, one strand shown
# T6 sequence: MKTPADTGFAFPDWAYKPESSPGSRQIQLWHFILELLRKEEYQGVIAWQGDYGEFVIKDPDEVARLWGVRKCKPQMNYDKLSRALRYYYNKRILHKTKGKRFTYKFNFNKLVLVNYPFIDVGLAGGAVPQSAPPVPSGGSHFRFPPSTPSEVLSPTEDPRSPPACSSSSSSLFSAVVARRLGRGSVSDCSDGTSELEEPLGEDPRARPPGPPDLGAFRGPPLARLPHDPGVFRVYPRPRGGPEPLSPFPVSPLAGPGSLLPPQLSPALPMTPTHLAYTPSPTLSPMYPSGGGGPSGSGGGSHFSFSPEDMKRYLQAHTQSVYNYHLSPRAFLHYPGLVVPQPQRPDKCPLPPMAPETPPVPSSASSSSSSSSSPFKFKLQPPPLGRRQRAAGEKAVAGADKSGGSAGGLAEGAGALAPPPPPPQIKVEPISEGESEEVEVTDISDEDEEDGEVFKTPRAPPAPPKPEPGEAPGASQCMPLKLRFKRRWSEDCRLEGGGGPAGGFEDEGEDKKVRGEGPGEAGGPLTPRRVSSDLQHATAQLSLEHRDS
# Procedure, shortened: as §1
# ETV3L = target: T7, ETV3L (Homo sapiens, UniProt Q6ZN32 1-361); details: protein: recombinant; tags: N-terminal GST; dsDNA, one strand shown
# T7 sequence: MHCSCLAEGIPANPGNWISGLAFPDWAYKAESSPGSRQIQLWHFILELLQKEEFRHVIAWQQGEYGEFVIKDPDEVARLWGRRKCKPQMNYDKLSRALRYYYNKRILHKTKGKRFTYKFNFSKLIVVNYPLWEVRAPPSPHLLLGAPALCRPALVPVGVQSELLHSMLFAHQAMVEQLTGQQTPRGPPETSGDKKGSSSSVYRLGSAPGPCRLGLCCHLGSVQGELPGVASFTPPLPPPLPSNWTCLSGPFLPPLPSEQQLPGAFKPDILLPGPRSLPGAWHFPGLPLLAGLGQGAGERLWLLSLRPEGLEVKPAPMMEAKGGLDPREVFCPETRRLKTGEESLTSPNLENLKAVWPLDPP
# Procedure, shortened: as §1
# ETS2 = target: T8, ETS2 (Homo sapiens, UniProt P15036 1-469); details: protein: recombinant; tags: N-terminal GST; dsDNA, one strand shown
# T8 sequence: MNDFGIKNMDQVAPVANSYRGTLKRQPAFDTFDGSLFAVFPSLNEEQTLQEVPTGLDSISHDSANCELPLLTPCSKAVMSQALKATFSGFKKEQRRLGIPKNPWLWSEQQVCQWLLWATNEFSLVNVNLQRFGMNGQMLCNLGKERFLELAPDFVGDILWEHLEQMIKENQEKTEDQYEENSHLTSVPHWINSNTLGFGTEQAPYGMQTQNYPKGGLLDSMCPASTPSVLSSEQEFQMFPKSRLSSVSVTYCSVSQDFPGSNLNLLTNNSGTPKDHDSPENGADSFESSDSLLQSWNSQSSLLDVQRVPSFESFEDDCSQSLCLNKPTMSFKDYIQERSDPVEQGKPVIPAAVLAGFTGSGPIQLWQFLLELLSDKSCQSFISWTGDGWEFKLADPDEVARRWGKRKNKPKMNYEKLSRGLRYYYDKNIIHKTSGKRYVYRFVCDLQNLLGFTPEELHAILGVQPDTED
# Procedure, shortened: as §1
# SPDEF = target: T9, SPDEF (Homo sapiens, UniProt O95238 1-335); details: protein: recombinant; tags: N-terminal GST; dsDNA, one strand shown
# T9 sequence: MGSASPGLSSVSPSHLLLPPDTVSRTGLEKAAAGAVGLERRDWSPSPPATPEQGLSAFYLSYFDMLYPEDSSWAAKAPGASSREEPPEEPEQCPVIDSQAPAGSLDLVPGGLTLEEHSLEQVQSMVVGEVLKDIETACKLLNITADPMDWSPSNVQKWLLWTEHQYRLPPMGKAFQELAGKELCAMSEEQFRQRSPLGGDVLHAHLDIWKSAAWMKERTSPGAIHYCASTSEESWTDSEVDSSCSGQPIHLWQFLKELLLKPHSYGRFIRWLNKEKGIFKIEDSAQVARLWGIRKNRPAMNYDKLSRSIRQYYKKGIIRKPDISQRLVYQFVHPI
# Procedure, shortened: as §1
# ETV7 = target: T10, ETV7 (Homo sapiens, UniProt Q9Y603 1-341); details: protein: recombinant; tags: N-terminal GST; dsDNA, one strand shown
# T10 sequence: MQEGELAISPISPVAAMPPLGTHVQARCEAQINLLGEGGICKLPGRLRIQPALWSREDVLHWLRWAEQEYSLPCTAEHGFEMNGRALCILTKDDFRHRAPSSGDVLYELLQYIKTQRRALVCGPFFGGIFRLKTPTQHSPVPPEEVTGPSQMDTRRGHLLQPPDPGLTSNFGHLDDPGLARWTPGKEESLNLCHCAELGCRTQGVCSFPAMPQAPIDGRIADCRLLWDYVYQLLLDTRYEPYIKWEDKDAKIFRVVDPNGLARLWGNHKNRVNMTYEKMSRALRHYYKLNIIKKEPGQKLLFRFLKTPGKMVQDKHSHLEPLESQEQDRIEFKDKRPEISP
# Procedure, shortened: as §1
# ELF5 = target: T11, ELF5 (Homo sapiens, UniProt Q9UKW6-2 1-255); details: protein: recombinant; tags: N-terminal GST; dsDNA, one strand shown
# T11 sequence: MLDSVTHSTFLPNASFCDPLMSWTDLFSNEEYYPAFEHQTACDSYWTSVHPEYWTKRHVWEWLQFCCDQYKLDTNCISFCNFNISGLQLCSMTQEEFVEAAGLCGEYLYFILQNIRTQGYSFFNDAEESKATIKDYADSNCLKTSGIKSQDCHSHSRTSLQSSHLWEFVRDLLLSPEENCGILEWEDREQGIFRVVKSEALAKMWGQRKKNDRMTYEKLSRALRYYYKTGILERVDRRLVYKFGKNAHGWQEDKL
# Procedure, shortened: as §1
# ETV3 = target: T12, ETV3 (Homo sapiens, UniProt P41162-2 1-143); details: protein: recombinant; tags: N-terminal GST; dsDNA, one strand shown
# T12 sequence: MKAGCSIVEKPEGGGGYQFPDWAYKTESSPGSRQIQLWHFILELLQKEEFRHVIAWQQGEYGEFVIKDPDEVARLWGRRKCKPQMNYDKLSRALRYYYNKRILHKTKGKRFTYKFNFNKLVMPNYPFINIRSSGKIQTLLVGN
# Procedure, shortened: as §1
# ETV6 = ETV6 (Homo sapiens, UniProt P41212 1-452); details: protein: recombinant; tags: N-terminal GST; dsDNA, one strand shown
# Procedure, shortened: as §1
# Chain of ETV1 (P50549 whole entry): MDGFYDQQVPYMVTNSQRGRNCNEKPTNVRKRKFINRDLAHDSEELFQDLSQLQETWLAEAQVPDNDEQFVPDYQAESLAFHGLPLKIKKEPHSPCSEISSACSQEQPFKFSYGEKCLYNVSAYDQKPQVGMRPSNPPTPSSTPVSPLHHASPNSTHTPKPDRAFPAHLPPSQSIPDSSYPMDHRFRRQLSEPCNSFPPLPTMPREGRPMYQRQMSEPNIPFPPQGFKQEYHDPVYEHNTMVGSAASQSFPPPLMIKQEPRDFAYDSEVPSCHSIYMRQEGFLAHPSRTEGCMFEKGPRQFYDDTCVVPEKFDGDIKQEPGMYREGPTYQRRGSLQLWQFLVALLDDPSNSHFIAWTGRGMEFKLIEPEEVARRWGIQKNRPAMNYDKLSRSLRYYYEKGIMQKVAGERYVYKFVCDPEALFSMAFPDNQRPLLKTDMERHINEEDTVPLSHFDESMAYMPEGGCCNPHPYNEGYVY
# Chain of ETV5 (P41161 whole entry): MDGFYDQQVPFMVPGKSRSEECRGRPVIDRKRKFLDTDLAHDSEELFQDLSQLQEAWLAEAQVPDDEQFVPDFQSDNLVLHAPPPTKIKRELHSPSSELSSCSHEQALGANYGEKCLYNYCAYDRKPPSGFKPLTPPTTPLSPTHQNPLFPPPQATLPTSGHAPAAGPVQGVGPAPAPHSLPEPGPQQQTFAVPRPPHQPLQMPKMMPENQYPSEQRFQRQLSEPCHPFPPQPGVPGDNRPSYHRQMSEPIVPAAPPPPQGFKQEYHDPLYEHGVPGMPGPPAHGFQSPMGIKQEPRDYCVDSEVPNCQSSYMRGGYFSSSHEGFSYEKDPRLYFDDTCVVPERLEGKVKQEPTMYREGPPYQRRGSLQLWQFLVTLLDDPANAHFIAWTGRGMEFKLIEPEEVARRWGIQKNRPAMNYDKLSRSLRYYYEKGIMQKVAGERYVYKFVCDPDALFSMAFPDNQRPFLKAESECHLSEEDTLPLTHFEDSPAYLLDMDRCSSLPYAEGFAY
# Chain of ETV6 (P41212 whole entry): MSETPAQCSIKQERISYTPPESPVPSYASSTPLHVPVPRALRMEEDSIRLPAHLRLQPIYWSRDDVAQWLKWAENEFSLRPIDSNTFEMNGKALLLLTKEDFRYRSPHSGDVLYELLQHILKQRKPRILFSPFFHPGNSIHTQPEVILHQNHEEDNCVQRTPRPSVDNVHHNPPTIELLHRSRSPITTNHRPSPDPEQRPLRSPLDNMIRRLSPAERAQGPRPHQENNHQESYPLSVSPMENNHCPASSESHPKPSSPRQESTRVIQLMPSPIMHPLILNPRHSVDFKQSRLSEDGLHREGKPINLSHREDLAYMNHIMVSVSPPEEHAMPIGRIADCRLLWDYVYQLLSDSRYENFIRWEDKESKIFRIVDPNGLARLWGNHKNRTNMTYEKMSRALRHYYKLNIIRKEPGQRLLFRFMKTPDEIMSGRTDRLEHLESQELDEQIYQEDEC
# Chain of HSF1 (Q00613 whole entry): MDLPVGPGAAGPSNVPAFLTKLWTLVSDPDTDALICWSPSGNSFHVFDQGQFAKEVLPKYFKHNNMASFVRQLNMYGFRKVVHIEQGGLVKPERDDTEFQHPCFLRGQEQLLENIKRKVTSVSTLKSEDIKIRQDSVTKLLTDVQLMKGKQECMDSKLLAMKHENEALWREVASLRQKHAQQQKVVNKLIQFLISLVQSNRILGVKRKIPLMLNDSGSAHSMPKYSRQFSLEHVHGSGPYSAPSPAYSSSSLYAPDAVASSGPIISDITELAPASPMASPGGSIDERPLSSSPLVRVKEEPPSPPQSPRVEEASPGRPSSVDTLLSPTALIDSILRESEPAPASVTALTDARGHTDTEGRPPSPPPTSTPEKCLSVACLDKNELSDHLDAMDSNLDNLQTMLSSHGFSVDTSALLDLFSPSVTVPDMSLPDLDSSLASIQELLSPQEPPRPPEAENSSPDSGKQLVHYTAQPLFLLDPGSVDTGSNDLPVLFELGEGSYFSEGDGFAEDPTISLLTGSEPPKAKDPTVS
# Chain of ELF4 (Q99607 whole entry): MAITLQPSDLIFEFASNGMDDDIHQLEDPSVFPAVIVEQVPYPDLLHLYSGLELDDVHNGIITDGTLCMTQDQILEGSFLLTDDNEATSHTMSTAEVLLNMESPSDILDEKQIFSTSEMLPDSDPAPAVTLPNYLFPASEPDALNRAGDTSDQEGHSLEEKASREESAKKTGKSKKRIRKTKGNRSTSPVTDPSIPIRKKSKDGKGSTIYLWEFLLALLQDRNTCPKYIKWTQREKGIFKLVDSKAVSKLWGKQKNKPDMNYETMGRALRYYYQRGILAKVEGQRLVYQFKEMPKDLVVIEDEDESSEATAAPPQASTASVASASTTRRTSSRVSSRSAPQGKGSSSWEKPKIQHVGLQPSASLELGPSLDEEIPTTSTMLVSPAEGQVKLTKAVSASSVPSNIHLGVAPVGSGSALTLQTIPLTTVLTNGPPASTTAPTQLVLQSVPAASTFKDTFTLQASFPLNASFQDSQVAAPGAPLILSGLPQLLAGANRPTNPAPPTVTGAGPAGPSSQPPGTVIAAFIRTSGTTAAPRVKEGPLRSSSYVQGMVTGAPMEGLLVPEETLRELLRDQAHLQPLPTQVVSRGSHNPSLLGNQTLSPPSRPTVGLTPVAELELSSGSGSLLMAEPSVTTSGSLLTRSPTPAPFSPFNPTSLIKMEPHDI
# Chain of CRX (O43186 whole entry): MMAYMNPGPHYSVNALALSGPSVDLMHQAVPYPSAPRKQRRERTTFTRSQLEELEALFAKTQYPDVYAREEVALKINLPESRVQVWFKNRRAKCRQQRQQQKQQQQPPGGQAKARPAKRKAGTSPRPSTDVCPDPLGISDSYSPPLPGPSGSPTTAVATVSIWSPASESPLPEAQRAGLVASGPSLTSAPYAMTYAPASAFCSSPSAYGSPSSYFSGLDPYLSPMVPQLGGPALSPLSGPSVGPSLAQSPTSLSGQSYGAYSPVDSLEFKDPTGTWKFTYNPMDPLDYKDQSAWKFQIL
sequence,measurement,setting,value
TATTAA,binding signal,FEV,"1.14 fold enrichment (6-mer frequency, TF over GST control)"
same,binding signal,ETV5,"1.13 fold enrichment (6-mer frequency, TF over GST control)"
same,binding signal,HSF1,"1.82 fold enrichment (6-mer frequency, TF over GST control)"
same,binding signal,SPIC,"1.12 fold enrichment (6-mer frequency, TF over GST control)"
same,binding signal,ELF4,"1.16 fold enrichment (6-mer frequency, TF over GST control)"
same,binding signal,ELK4,"1.02 fold enrichment (6-mer frequency, TF over GST control)"
same,binding signal,ETV2,"1.09 fold enrichment (6-mer frequency, TF over GST control)"
same,binding signal,ELF3,"1.06 fold enrichment (6-mer frequency, TF over GST control)"
same,binding signal,CRX,"2.83 fold enrichment (6-mer frequency, TF over GST control)"
same,binding signal,ETV1,"1.14 fold enrichment (6-mer frequency, TF over GST control)"
same,binding signal,ERF,"1.22 fold enrichment (6-mer frequency, TF over GST control)"
same,binding signal,ETV3L,"1.18 fold enrichment (6-mer frequency, TF over GST control)"
same,binding signal,ETS2,"1.17 fold enrichment (6-mer frequency, TF over GST control)"
same,binding signal,SPDEF,"1.18 fold enrichment (6-mer frequency, TF over GST control)"
same,binding signal,ETV7,"1.15 fold enrichment (6-mer frequency, TF over GST control)"
same,binding signal,ELF5,"1.13 fold enrichment (6-mer frequency, TF over GST control)"
same,binding signal,ETV3,"1.16 fold enrichment (6-mer frequency, TF over GST control)"
same,binding signal,ETV6,"1.12 fold enrichment (6-mer frequency, TF over GST control)"
